Experimental data from PubChem BioAssay (NCI).
Compounds without any hit were thinned out: in the full panel of roughly 79,000, 15% have a hit. Cut-off read from the data, not from the text of the source: active = growth inhibition above about 70%; inactive = the rest.

How the values were obtained:
[1] = NCI Yeast Anticancer Drug Screen. Data for the rad50 strain (AID 155);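 note: 0% = growth of vehicle-only cultures of the same strain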; settings: S. cerevisiae rad50 strain growth inhibition, active compounds read high; at 50.0 µM unless noted
Outline: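 Readout: growth inhibition relative to vehicle-treated cultures. Compound exposure was carried out in a genetically defined yeast strain deficient in DNA damage repair.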

[2] = NCI Yeast Anticancer Drug Screen. Data for the mec2-1 strain (AID 157); settings: S. cerevisiae mec2-1 strain, active compounds read high; at 50.0 µM unless noted
Outline: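 Each compound was tested on mec2-1 yeast, a strain altered in DNA damage repair or cell cycle control. Growth inhibition is reported relative to vehicle.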

[3] = NCI Yeast Anticancer Drug Screen. Data for the sgs1 mgt1 strain (AID 161);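 note: 0% = growth of cultures given vehicle only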; settings: S. cerevisiae sgs1 mgt1 strain, active compounds read high; at 50.0 µM unless noted
Outline: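 Test agents were incubated with a DNA-repair-mutant yeast strain. Growth was then read and compared against vehicle-treated controls.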

[4] = NCI Yeast Anticancer Drug Screen. Data for the cln2 rad14 strain (AID 165);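 note: 0% = growth equal to vehicle treated cultures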; settings: S. cerevisiae cln2 rad14 strain, active compounds read high; at 50.0 µM unless noted
Outline: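 Test compounds were added to cln2 rad14 yeast cultures; inhibition of growth was then determined by comparison with vehicle treatment.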

[5] = NCI Yeast Anticancer Drug Screen. Data for the bub3 strain (AID 167); settings: S. cerevisiae bub3 mutant strain, active compounds read high; at 50.0 µM unless noted
Outline: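 Readout: yeast growth inhibition, expressed relative to vehicle-only wells. The test organism is a mutant strain from a panel with lesions in DNA repair or checkpoint genes.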

[6] = NCI Yeast Anticancer Drug Screen. Data for the mlh1 rad18 strain (AID 175); settings: S. cerevisiae mlh1 rad18 strain growth inhibition, active compounds read high; at 50.0 µM unless noted
Outline: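 Inhibition values reflect reduced growth of mutant yeast versus vehicle-treated controls following compound exposure; the mutations affect DNA damage repair.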

Measured: growth inhibition

COC1COCOC1C(OC)C1OCOCC1OC (stereo not given)
inactive: [1] -2.25% | [2] -12.2% | [3] -8.15% | [4] -46.3% | [5] -4.25% | [6] -2.8%

Cc1nnc2sc(N/N=C/c3ccccc3)nn12
inactive: [1] -35.5% | [2] -29.9% | [3] -69.2% | [4] -13.8% | [5] -10.1% | [6] -71.3%

COC1CCC(/C=C(\C#N)C2CCC(C)CC2)CC1 (stereo not given)
inactive: [1] 18.3% | [2] 22.1% | [3] 43.9% | [4] 12.1% | [5] 30.2% | [6] 30.6%

O=C(O)c1cccc2c(=O)c3ccccc3oc12
inactive: [1] -13.9% | [2] -39.8% | [3] -16.9% | [4] 8.25% | [5] -32.4% | [6] 0.85%

CCN(CC)CCNc1ccc2ncn3c4cc(=O)ccc4c(O)c1c23
inactive: [1] -2.3% | [2] -31.5% | [3] -46.4% | [4] 7.9% | [5] -7.85% | [6] 4.3%

O=C1CCC(=O)N1CNc1cccc(NCN2C(=O)CCC2=O)c1
inactive: [1] -5.35% | [2] -30.9% | [3] 11.9% | [4] 10.5% | [5] 3.9% | [6] -4.6%

O=C(/C=C/c1ccccc1)c1ccc(I)cc1
inactive: [1] 11.7% | [2] -1.25% | [3] 9.6% | [4] -8.2% | [5] 5.25% | [6] 1.5%

C=C(C)c1ccc(C(C)C)cc1
inactive: [1] -38.5% | [2] -40.1% | [3] -24.6% | [4] 4.55% | [5] -13.6% | [6] -3.25%

CC(C)NC(=O)OCc1c(COC(=O)NC(C)C)c2n(c1Br)CCC2
inactive: [1] 32.8% | [2] 26.1% | [3] -9.6% | [4] 16.9% | [5] 0.2% | [6] -51.4%

Cc1nc2cnc(=Nc3ccccc3)nc-2n(-c2ccccc2)c1C
inactive: [1] -1.15% | [2] -1.55% | [3] -0.65% | [4] 56.9% | [5] 5.15% | [6] -7.9%

CCN1c2ccccc2CC(CCCN(C)C)(C(N)=O)c2ccccc21 (stereo not given)
inactive: [1] 3.8% | [2] 12.3% | [3] 18.2% | [4] 9.45% | [5] -1.85% | [6] -8.25%

O=C(Nc1noc(-c2ccccc2)n1)c1ccccc1CNc1noc(-c2ccccc2)n1
inactive: [1] -7.75% | [2] -4.85% | [3] 0.8% | [4] -10.8% | [5] -6.7% | [6] 0%

O=C1NCC1c1ccccc1 (stereo not given)
inactive: [1] -12% | [2] -4.85% | [3] -8.65% | [4] 5.35% | [5] 19.1% | [6] 3.45%

NC(=O)NN(Cc1ccc2c(c1)OCO2)N=O
inactive: [1] -7.25% | [2] -6% | [3] -5.55% | [4] -16.6% | [5] 16.2% | [6] 1.9%

O=C1C=C(C2=CC(=O)c3cccc(O)c3C2=O)C(=O)c2c(O)cccc21
inactive: [1] -32.5% | [2] -13% | [3] -9.9% | [4] -46% | [5] -8.5% | [6] -4.7%

O=[N+]([O-])c1cccc(C2=NN(c3ccccc3)C3c4cc(Br)ccc4OCC23)c1 (stereo not given)
inactive: [1] -10.8% | [2] -18.4% | [3] -17.6% | [4] 2.45% | [5] 10.2% | [6] -31.7%

O=CNC1c2ccccc2CCc2ccccc21
inactive: [1] -1.15% | [2] -12.9% | [3] -11.4% | [4] -2.45% | [5] -22.6% | [6] -5.85%

NC(=S)Nc1ccc(Br)cc1
inactive: [1] -0.85% | [2] 23.6% | [3] 25.5% | [4] 34.8% | [5] -4.05% | [6] 7.6%

CC(C)=Nn1cnc2c1NC(C)(C)N=C2C(N)=O
inactive: [1] -18.8% | [2] -17.2% | [3] -12.2% | [4] 7.85% | [5] 14.8% | [6] -15.6%

COC(=O)CC(NC(=O)OCc1ccccc1)C(=O)NCC(=O)Oc1ccc([N+](=O)[O-])cc1 (stereo not given)
inactive: [1] 21.1% | [2] 11.8% | [3] 12.2% | [4] 12.2% | [5] 5.75% | [6] 8.5%
